Assay results from PubChem BioAssay (NCI).
Compounds without any hit were thinned out: in the full panel of roughly 83,000, 20% have a hit.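 The test compound was applied at a single concentration to cells in 96-well plates for 48 hours, and percent growth was recorded.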 Values without a mark were called inactive. The calls were made as follows: active = growth percent below 10; inactive = the rest.

These compounds were tested on MDA-MB-468 breast (assay: NCI-60 one-dose screen, 48 h (100 = growth as untreated, 0 = no growth, -100 = all killed)). Conditions: 10 µM unless noted.

SMILES | growth [%]
O=Cc1ccc(F)cc1 | 91
CC(=O)NC1(C(=O)O)CCCC1 | 116
NC(Cc1ccc(O)cc1)C(=O)N/N=C/c1ccccc1O (stereo not drawn) | 108
